Active and inactive are the calls of the source.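 The calls were made as follows: active = average half-effect concentration of 10 µM or less in every one of the four cell panels; inactive = the rest.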
Test system: H9c2
Experiment: protection of cardiomyocytes from stress damage, SAR follow-up, cell-based, panel, H9c2 and HL-1, H2O2, 2-deoxyglucose, ATP luminescence (AID 651642)
Settings: H9c2/HL-1 cardiomyocyte H2O2 oxidative damage, mean of runs, with H2O2

Compound | outcome
COc1ccc2c(c1OC)C(=O)N1c3ccccc3C(=O)N(Cc3cccc(F)c3)C21 (configuration not stated) | inactive
CCOC(=O)c1cccc(NC(=O)c2cc(-c3cc(OC)c(OC)c(OC)c3)nc3cc(Cl)ccc23)c1 | inactive
COc1cc(-c2cc(C(=O)Nc3cccc(C(=O)NC4CC4)c3)c3ccccc3n2)cc(OC)c1OC | active
COc1ccc2c(c1OC)C(=O)N1c3ccccc3C(=O)N(Cc3ccccc3Cl)C21 (configuration not stated) | inactive
COc1ccc2c(c1OC)C(=O)N1c3ccccc3C(=O)N(Cc3ccc(C)cc3C)C21 (configuration not stated) | inactive
CCOC(=O)c1cccc(NC(=O)c2cc(-c3cc(OC)c(OC)c(OC)c3)nc3ccc(OC)cc23)c1 | active
CCOC(=O)c1cccc(NC(=O)CNC(=O)c2cc(-c3cc(OC)c(OC)c(OC)c3)nc3ccc(Br)cc23)c1 | active
COc1cc(-c2cc(C(=O)Nc3cccc(C(N)=O)c3)c3ccccc3n2)cc(OC)c1OC | active
CCOC(=O)c1cccc(NC(=O)c2cc(-c3cc(OC)c(OC)c(OC)c3)nc3ccc(F)cc23)c1 | inactive
COc1cc(-c2cc(C(=O)NCC(=O)Nc3ccc(C(C)=O)cc3)c3cc(C)ccc3n2)cc(OC)c1OC | active
COc1cc(-c2cc(C(=O)Nc3cccc(C(C)=O)c3)c3cc(F)ccc3n2)cc(OC)c1OC | active
CCOC(=O)c1cccc(NC(=O)c2cc(-c3cc(OC)c(OC)c(OC)c3)nc3ccc(C)cc23)c1 | active
COc1cc(-c2cc(C(=O)NCC(=O)Nc3cccc(C(C)=O)c3)c3cccc(Cl)c3n2)cc(OC)c1OC | active
COc1cc(-c2cc(C(=O)NCC(=O)Nc3cccc(C(C)=O)c3)c3cc(Br)ccc3n2)cc(OC)c1OC | active
COc1ccc2c(c1OC)C(=O)N1c3ccccc3C(=O)N(Cc3c(Cl)cccc3Cl)C21 (configuration not stated) | inactive
COc1cc(-c2cc(C(=O)NCC(=O)O)c3ccccc3n2)cc(OC)c1OC | inactive

Compound | outcome
CCOC(=O)c1cccc(NC(=O)c2cc(-c3cc(OC)c(OC)c(OC)c3)nc3ccccc23)c1 | inactive
COc1cc(-c2cc(C(=O)Nc3cccc(C(C)=O)c3)c3cccc(Cl)c3n2)cc(OC)c1OC | inactive
COc1cc(-c2cc(C(=O)Nc3cccc(C(C)=O)c3)c3ccccc3n2)cc(OC)c1OC | inactive
COc1ccc2c(c1OC)C(=O)N1c3ccccc3C(=O)N(Cc3ccccc3C)C21 (configuration not stated) | inactive
COc1cc(-c2cc(C(=O)Nc3cccc(C#N)c3)c3ccccc3n2)cc(OC)c1OC | inactive
CCOC(=O)c1cccc(NC(=O)CNC(=O)c2cc(-c3cc(OC)c(OC)c(OC)c3)nc3c(Cl)cccc23)c1 | inactive
COc1ccc2c(c1OC)C(=O)N1c3ccccc3C(=O)N(Cc3ccncc3)C21 (configuration not stated) | inactive
COc1cc(-c2cc(C(=O)Nc3cccc(-c4nn[nH]n4)c3)c3ccccc3n2)cc(OC)c1OC | inactive
COc1ccc2nc(-c3cc(OC)c(OC)c(OC)c3)cc(C(=O)NCC(=O)Nc3ccc(C(C)=O)cc3)c2c1 | active
COc1ccc2c(c1OC)C(=O)N1c3ccccc3C(=O)N(Cc3ccccn3)C21 (configuration not stated) | inactive
COc1ccc(NC(=O)CNC(=O)c2cc(-c3cc(OC)c(OC)c(OC)c3)nc3ccccc23)cc1 | inactive
CCOC(=O)c1cccc(NC(=O)c2cc(-c3cc(OC)c(OC)c(OC)c3)nc3c(Cl)cccc23)c1 | inactive
COc1ccc2c(c1OC)C(=O)N1c3ccccc3C(=O)N(Cc3ccc(F)cc3)C21 (configuration not stated) | inactive
COc1cc(-c2cc(C(=O)NCC(=O)Nc3cccc(C(C)=O)c3)c3cc(F)ccc3n2)cc(OC)c1OC | active
COc1ccc2c(c1OC)C(=O)N1c3ccccc3C(=O)N(Cc3cccc(C)c3)C21 (configuration not stated) | inactive
COc1ccc2nc(-c3cc(OC)c(OC)c(OC)c3)cc(C(=O)NCC(=O)Nc3cccc(C(C)=O)c3)c2c1 | inactive

— PubChem BioAssay AID651642 (Sanford-Burnham Center for Chemical Genomics, 2012)
